Screen size: about 120,000 compounds; about 5,300 (4.4%) were called active. Not shown: some 22% with an inconclusive outcome. Calls come from the whole dose curve; as a rule, active = well fitted inhibition curve with a large enough effect; inconclusive = small, poorly fitted or top-dose-only effect; inactive = no such curve, though single readings can be large or run the other way. The entries come from a sample that favours actives as a whole.
Potency is the fitted concentration of half-maximal effect.

This test can be described thus: qHTS Primary assay for Inhibitors of Plasmodium falciparum Dd2 growth in vitro.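 For activity, negative = inhibition: plate controls were DMSO vehicle for no effect and reference drug for full effect.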 Note: nearly all actives have a fitted effect of over 65% in size. To be noted: P. falciparum Dd2 growth, SYBR Green, 72 h; series mostly up to 28.9 µM; activity, negative = inhibition: at the top concentration. An outline of the steps: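 Readout: SYBR Green fluorescence, 485 nm excitation, 535 nm emission, after ~16 h lysis at 37C. Before that, Dd2-infected red cells (2.5% hematocrit) grew 72 h with compound, 29 uM top final concentration.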
(Quantitative high-throughput screening tests each substance at several concentrations.)
Consider `CN1c2cc(C(=O)Nc3ccc(F)c(F)c3)ccc2C(=O)N2CCCCCC21` (stereo unspecified), for which the “activity, negative = inhibition” value is -20.7% (inactive). With `COCCN1CCC(N2CCN(C(=O)c3cc(F)cc(F)c3)CC2)C1=O` (stereo unspecified), the “activity, negative = inhibition” value was 5.06% (inactive). Take `COc1ccccc1CCC(=O)N1CCC[C@H]1c1nc(-c2ccccc2)no1`: the “activity, negative = inhibition” value is -9.51% (inactive). Still for that read-out and setting: the same measure for `CC(C)c1cc(C(=O)NCc2cccnc2Oc2ccc(F)cc2F)on1`: -16.7% (inactive).

Turning to `O=C(COc1ccc(F)cc1)N1CCC2(CC1)NCCc1c2[nH]c2ccccc12`, the Potency was 10 µM (active). As for `COc1ccc(Cl)cc1NC(=O)Cn1c(=O)c2ccccc2n2nncc12`, the “activity, negative = inhibition” value is -12.2% (inactive). On the same count and under the same terms, the same measure for `NS(=O)(=O)c1ccc(F)c(C(=O)NCc2ccc3nonc3c2)c1`: -3.1% (inactive). For `O=C(CN1C(=O)COc2ccc(C(=O)COc3ccc(Cl)cc3F)cc21)NCCc1ccccc1`, the “activity, negative = inhibition” value was -23.5% (inactive). For `Cn1cc(-c2ccccc2Oc2ccccc2)c2nc(CN3CCNC(=O)C3)cn2c1=O`, the “outcome” value is “inactive [at 44.1 µM]”.

As to `CN1CCC(N2CC[C@H](c3nc4ccccc4s3)C2)CC1`, the “activity, negative = inhibition” value is -17.2% [at 44.1 µM] (inactive). In the case of `CC(=O)NCCC(=O)N1Cc2ccccc2CC2(CCCCN2CC2CCNC2)C1` (stereo unspecified), the “activity, negative = inhibition” value was 11.9% (inactive). Take `Cc1ccccc1-c1[nH]nc2ncc(-c3ccccc3)nc12`: the Potency is 3.98 µM (active). The same measure, in the same setting: the result for `CCCCN1C(=O)c2[nH]nc(-c3ccccc3O)c2C1c1cccc(OCc2ccccc2)c1` (stereo unspecified) reads 3.16 µM (active).

Take `Cc1cccc(C)c1NC(=O)N1CCC(OC2CCN(S(C)(=O)=O)CC2)CC1`: the “activity, negative = inhibition” value was -4.93% (inactive). Regarding `CCN1CCCC1CNC(=O)CCC1CCN(Cc2ccc(Cl)o2)CC1` (stereo unspecified), the “activity, negative = inhibition” value was -22.2% (inactive).

Regarding `Cn1cc(CN2CCOC[C@H](Oc3ccc(S(C)(=O)=O)cc3)C2)c2ccccc21`, the Potency was 10 µM (active). Consider `CCOC(=O)CCNC(=O)N1CC[C@H]2C(=O)NCCCCCCN(Cc3ccncc3)[C@@H]2C1`, for which the molecule was called inactive. With `CS(=O)(=O)N1CCCN(C(=O)CN2CCCCCC2)CCNC(=O)CC1c1ccccc1` (stereo unspecified), the result was inactive. The same measure, in the same setting: the same measure for `O=C1Nc2ccccc2C12CCN([S+](=O)([O-])c1cccc(C(F)(F)F)c1)C2` (stereo unspecified): “inactive”. In the case of `O=C(NCc1ccco1)[C@@H]1Cc2nc[nH]c2CN1CCCc1ccccc1`, the Potency is 7.94 µM (active).

In the case of `O=C1OCC2(CCN(Cc3ccc(F)c(Cl)c3)C2)N1Cc1ccccn1` (stereo unspecified), the “outcome” value was “inactive [at 44.1 µM]”. Consider `COc1ccc(NC(=O)CSc2nccn2C2CCCC2)cc1OC`, for which the “activity, negative = inhibition” value is 98.7% (inactive).

As for `O=C1CC(c2ccccc2)N(C(=O)CNC(=O)c2cnccn2)CCCCCCN1` (stereo unspecified), the “activity, negative = inhibition” value is 32.9% (inactive). As to `CCc1cccc(NC(=O)N2CCC(c3noc(COc4ccc(F)cc4)n3)CC2)c1`, the molecule was called inactive. On the same count and under the same terms, the same measure for `CN(C1CCc2nn(C)c(=O)n2CC1)S(=O)(=O)c1ccc2c(c1)OCCO2` (stereo unspecified): “inactive”. In the case of `Cc1nnc(N2CCCC(C(=O)NCCN(C)C)C2)c2nn(-c3ccccc3)c(C)c12` (stereo unspecified), the “activity, negative = inhibition” value is -14.9% (inactive). As for `CN(C)C(=O)c1nc(-c2ccc(Cl)cc2Cl)c2cnccn12`, the Potency was 10 µM (active). For the molecule `CC(C)c1csc(CN2CCN(c3ncccc3C#N)CC2)n1`, the “activity, negative = inhibition” value was -14.1% (inactive). Take `CCOc1ccccc1CNC(=O)c1ccc(-n2c(C)cc3c2CCC(C)C3)cc1` (stereo unspecified): the Potency is 12.6 µM (active). As for `COc1cc(C(=O)Nc2ccc(-n3c(C)nc4ccccc4c3=O)cc2)cc(OC)c1OC`, the result was inactive.

Turning to `COc1ccc(C(=O)Nc2ccc(-c3noc([C@@H]4CCCN4Cc4ccc(S(C)(=O)=O)cc4)n3)cn2)cc1`, the call was inactive. On to `CC(=O)N1CCCN(Cc2nnc(C(=O)N3CCC[C@@H]3C(c3ccccc3)c3ccccc3)n2-c2ccccc2)CC1`, for which the “activity, negative = inhibition” value was -3.51% (inactive). Same read-out and setting: the result for `Cc1nc(N2CCC(NC(=O)c3cnccn3)CC2)cc(C(F)(F)F)n1` reads -32.7% (inactive). As to `O=C(NCCC1CCN(C(=O)Nc2ccc(F)cc2F)CC1)c1cccs1`, the molecule was classed as inactive. Turning to `O=c1[nH]c(N2CCOCC2)nc2c1CCN(Cc1cccc(F)c1)CC2`, the outcome was “inactive [at 5.79 µM]”. Regarding `Cc1nn2c(c1-c1ccnn1C(C)C)N(C(=O)c1ccc(Oc3ccccc3)cc1)CCC2`, the outcome was inactive. Same read-out and setting: the result for `CCc1cc(NCCS(=O)(=O)CC)n2nccc2n1` reads “inactive”; that for `Cc1noc(-c2cn(C3CCN(C(=O)c4ccoc4)CC3)nn2)n1`, “inactive”. As to `CCN(CC)CCNC(=O)CN1N=C(c2ccc(OC)cc2)CCC1=O`, the “activity, negative = inhibition” value is 11% (inactive). `COCCCNc1nc2c(S(=O)(=O)c3ccc(C(C)C)cc3)nnn2c2ccccc12`: the “activity, negative = inhibition” value was -17.5% (inactive). Same read-out and setting: the same measure for `CCOC(=O)c1ccc(N2C(=O)c3n[nH]c(C)c3C2c2ccc(O)c(OC)c2)cc1` (stereo unspecified): -22.2% (inactive).

With `Cc1cccc(C)c1-c1nc(C(=O)NCc2ccc(F)cc2)n2ccccc12`, the “activity, negative = inhibition” value is -2.3% (inactive). On the same count and under the same terms, the result for `CCN1c2cc(C(=O)Nc3ccc(SC)cc3)ccc2C(=O)N2CCCCCC21` (stereo unspecified) reads -3.15% (inactive). `CC1=C[C@@H](CN2CCCC2)[C@H](C(C)C)C[C@H]1Cc1nnc(-c2ccc([N+](=O)[O-])cc2)o1`: the Potency is 1.78 µM (active). For `COc1cccc(S(=O)(=O)N2CCCN(C(=O)C3CC3)c3ccccc32)c1`, the “activity, negative = inhibition” value is -17.6% (inactive). Take `Cc1ccc(CN2C(=O)[C@@H]3C[C@@H](O)CN3C3(CN(Cc4ccncc4)C3)C2=O)o1`: the “activity, negative = inhibition” value was 4.86% [at 44.1 µM] (inactive). Regarding `CC(C)c1ccc(NC(=O)c2ccc3c(O)c(S(=O)(=O)c4ccccc4)c(=O)[nH]c3c2)cc1`, the Potency is 11.2 µM (active). With `Cc1noc2c(NC3CCCCC3)cc(-c3ccsc3)nc12`, the “outcome” value is “inactive [at 44.1 µM]”. Take `CCOC(=O)c1c(C)oc2nc(C)nc(N3CCN(c4ccc(OC)cc4)CC3)c12`: the Potency was 10 µM (active). On to `O=C(C1CCOCC1)N1CCC2(CC1)CC(N1CCCC1)CCO2` (stereo unspecified), for which the “activity, negative = inhibition” value is 45.9% (inactive). On the same count and under the same terms, the result for `Cc1ccc(S(=O)(=O)NC2(C(F)(F)F)NC(=O)N(CCc3ccccc3)C2=O)cc1` (stereo unspecified) reads 12% (inactive). As for `COCC(=O)Nc1ccc([C@H]2OCC(=O)N[C@@H]2CO)cc1`, the “activity, negative = inhibition” value is 3.24% [at 44.1 µM] (inactive). On the same count and under the same terms, the same measure for `Cn1ncc(N2CCC(C(=O)N3CC=C(c4ccccc4)CC3)C2)cc1=O` (stereo unspecified): -4.56% (inactive); for `Cn1cnc(C(=O)N2CCC(OC3CCN(S(C)(=O)=O)CC3)CC2)c1`: 44% (inactive). Consider `COCCNC(=O)c1nc(-c2cc(Cl)cc(Cl)c2)c2ccccn12`, for which the molecule was called inactive. For `O=C(O)CCn1ncc2cc(OC3CCN(C(=O)C4CCCC4)CC3)ccc21`, the “outcome” value was “inactive [at 44.1 µM]”. In the case of `CN(C)S(=O)(=O)N1CCC(Oc2ccc(C(=O)NC3(C)CC3)cc2)CC1`, the molecule was classed as inactive. In the case of `O=C1CN(Cc2cc3cc4c(cc3[nH]c2=O)OCO4)CCCN1`, the “outcome” value was “inactive [at 44.1 µM]”. Regarding `Cc1ccc2c(c1)N1C(=O)OC[C@@H]1CCN(C(=O)c1ccno1)C2`, the molecule was classed as inactive.

Consider `COc1cccc(CN2CCc3nc(SCC(=O)Nc4ccccc4)[nH]c(=O)c3C2)c1`, for which the “activity, negative = inhibition” value is 30.2% (inactive). Consider `COCc1cc(C[C@@H]2CC[C@H](O)[C@@H](CN(C)C)O2)no1`, for which the “activity, negative = inhibition” value was -8.69% [at 44.1 µM] (inactive).

Values taken from PubChem BioAssay AID1347417 (National Center for Advancing Translational Sciences (NCATS), 2020).
